The source of these data is PubChem BioAssay (Tox21).

Active and inactive are the calls of the source. Entries that show only a call come without a potency. The call rests on the fitted dose curve.

Chain of Acetylcholinesterase (Homo sapiens) (P22303 whole entry, looked up): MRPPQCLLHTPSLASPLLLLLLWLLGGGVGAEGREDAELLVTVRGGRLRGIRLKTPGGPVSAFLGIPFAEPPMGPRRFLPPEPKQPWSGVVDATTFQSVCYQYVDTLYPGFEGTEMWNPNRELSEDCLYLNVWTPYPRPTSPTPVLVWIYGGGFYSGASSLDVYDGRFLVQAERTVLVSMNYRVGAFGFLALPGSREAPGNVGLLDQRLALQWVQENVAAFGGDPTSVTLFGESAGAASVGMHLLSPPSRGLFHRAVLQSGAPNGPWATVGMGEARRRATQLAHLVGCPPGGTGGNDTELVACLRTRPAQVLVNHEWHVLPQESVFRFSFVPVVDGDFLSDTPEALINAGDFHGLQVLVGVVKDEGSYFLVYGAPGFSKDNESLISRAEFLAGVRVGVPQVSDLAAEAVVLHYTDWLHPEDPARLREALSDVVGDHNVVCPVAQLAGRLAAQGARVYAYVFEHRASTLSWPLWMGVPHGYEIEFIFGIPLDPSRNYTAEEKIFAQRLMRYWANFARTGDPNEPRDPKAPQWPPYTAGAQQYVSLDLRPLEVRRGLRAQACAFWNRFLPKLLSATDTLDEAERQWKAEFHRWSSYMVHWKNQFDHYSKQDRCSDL

The target in this assay is Acetylcholinesterase (Homo sapiens) (UniProt P22303). The experiment in a line: Acetylcholinesterase (AChE) small molecule antagonists: enzyme-based qHTS assay with human liver microsomes (AID 1347399). Further: nearly all actives have a fitted effect of over 60% in size. To be noted: Potency: qHTS inhibition; outcome: qHTS inhibition; series mostly up to 115 µM. The gist of the method:
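Recombinant human AChE (50 mU/mL in the enzyme mix) and human liver microsomes (0.25 mg/mL final) were preincubated with compound and NADPH (0.25 mg/mL final) for 30 min at 37 C. Acetylthiocholine/DTNB was then added; thiocholine was read colorimetrically after 10 min at room temperature.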
On the technique in general: Quantitative high-throughput screening tests each substance at several concentrations.
`N#Cc1ccc(C2CCCc3cncn32)cc1` (centres undefined): the Potency entry was “inactive”. Consider `Cc1onc(-c2ccccc2)c1-c1ccc(S(N)(=O)=O)cc1`, for which the Potency entry was “inactive”. For `CCOCN(C(=O)CS(=O)(=O)O)c1c(C)cccc1CC`, the Potency result was “inactive”. Take `CNCC(O)c1ccc(O)c(O)c1` (centres undefined): the compound was classed as inactive. As for `CCN(CC)c1ccc(C=O)cc1`, the Potency result was “inactive”.

With `CCCN(CCC)C(=O)C(CCC(=O)O)NC(=O)c1ccccc1` (centres undefined), the Potency result was “inactive”.

Regarding `N#CCCCC(C#N)CCC#N` (centres undefined), the Potency result was “inactive”. Take `CCCCCCCCCCCCCCCC/C=C/C1CC(=O)OC1=O` (centres undefined): the Potency result is “inactive”. With `CC1(C)OC(=O)Nc2ccc(Br)cc21`, the Potency result was “inactive”. Same read-out and setting: next, `COC(=O)[C@@H]1[C@H]2C[C@H]3c4[nH]c5ccccc5c4CCN3C[C@@H]2CC[C@@H]1O`: “inactive”; `N#CCc1cccc(C(F)(F)F)c1`: “inactive”. Regarding `CC(C)(C)C1CCC(=O)CC1`, the Potency entry was “inactive”. Regarding `CCCCOC(=O)CCCCCCCC(=O)OCCCC`, the Potency entry is “inactive”. As to `Cc1ccccc1N=Nc1ccc(N=Nc2c(O)ccc3ccccc23)c(C)c1`, the Potency result is “inactive”.

`Clc1cc(Cl)cc(Cl)c1`: the Potency entry was “inactive”.

In the case of `CCC(C)CCCC(C)(C)O` (centres undefined), the Potency result is “inactive”. As to `O=C(O)[C@H](O)c1ccccc1`, the Potency entry is “inactive”. The same measure, in the same setting: next, `OCC(O)c1ccccc1` (centres undefined): “inactive”; `CC(CC(=O)Cl)CC(C)(C)C` (centres undefined): “inactive”.

In the case of `CC(C)SCc1ccco1`, the Potency entry was “inactive”.

With `OCCC(F)(F)C(F)(F)C(F)(F)C(F)(F)C(F)(F)C(F)(F)F`, the Potency result was “inactive”. For the compound `CC1CC(=O)CC(C)(C)C1` (centres undefined), the Potency entry was “inactive”. For the compound `CCCCCc1ccc(O)cc1`, the Potency entry is “inactive”.

For `CC(=O)N(CC(=O)N(C)C)c1ccccc1`, the Potency result is “inactive”.

On to `COc1ccnc(CS(=O)c2nc3ccc(OC(F)F)cc3[nH]2)c1OC` (centres undefined), for which the Potency result was “inactive”. With `O=CC=C(c1ccccc1)c1ccccc1`, the Potency entry is “inactive”.

On to `CCO[Si](CCC1CCC2OC2C1)(OCC)OCC` (centres undefined), for which the Potency entry was “inactive”. In the case of `COCCc1ccccn1`, the Potency result was “inactive”. Turning to `NCc1ccccc1`, the Potency entry was “inactive”. Still for that read-out and setting: next, `CCCCCCCCCC#N`: “inactive”; `O=C(CCS)OCC(COC(=O)CCS)(COC(=O)CCS)COC(=O)CCS`: “inactive”. For the compound `O=[N+]([O-])c1ccc2[nH]ncc2c1`, the Potency result was “inactive”. On to `CN1[C@@H]2CC[C@H]1CC(NC(=O)n1c(=O)[nH]c3ccccc31)C2` (some centres undefined), for which the Potency result is “inactive”. Consider `O=C1OC(OC(=O)c2cccnc2Nc2cccc(C(F)(F)F)c2)c2ccccc21` (centres undefined), for which the Potency entry is “inactive”.

`OC[C@@H](O)[C@@H](O)CO`: the Potency entry was “inactive”. The same measure, in the same setting: next, `Cc1ccc(Nc2ccc(O)c3c2C(=O)c2ccccc2C3=O)cc1`: “inactive”. On to `c1ccc(-c2nn[nH]n2)cc1`, for which the Potency entry is “inactive”. `Cc1ccc(N)nc1`: the Potency entry is “inactive”. Consider `O=C(CCCCCCC(=O)Nc1ccccc1)NO`, for which the Potency entry is “inactive”.
